# Screens: PubChem, The Scripps Research Institute Molecular Screening Center
# Shown are actives, neighbours in structure and some others; about 3.5% of the full set was active somewhere.
# TEAD-YAP inh: TEAD-YAP interaction inhibition; HEK-TIYL cells, TEAD-Gal4/YAP UAS-luciferase luminescence; inhibition, % at 9.12 µM; hit rate 1.4% among 640,000; AID 1259422; in the data active = inhibition above about 32%;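 note: 0% = median of test compound wells and 100% = reference inhibitor wells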
# GPR151 ag: activators of human GPR151; Q8TDV0; PathHunter beta-arrestin GPR151 cells, luminescence; hit rate 1% among 650,000; AID 1508602; activation, % at 11.2 µM; in the data active = activation above about 4.9%;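 note: 0% = median of compound wells and 100% = cells with positive control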
# FBW7 act: activators of human E3 ligase FBW7 | Q969H0 | hit rate 0.13% among 650,000 | AlphaScreen FBW7–phospho-cyclin E peptide binding, activator screen | AID 1259310 | normalized activity (activation), % at 26.1 µM; in the data active = normalized activity above about 1.9%;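 note: purified mutant Fbw7 with reduced substrate affinity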
# Target sequence (Q969H0 whole entry, looked up): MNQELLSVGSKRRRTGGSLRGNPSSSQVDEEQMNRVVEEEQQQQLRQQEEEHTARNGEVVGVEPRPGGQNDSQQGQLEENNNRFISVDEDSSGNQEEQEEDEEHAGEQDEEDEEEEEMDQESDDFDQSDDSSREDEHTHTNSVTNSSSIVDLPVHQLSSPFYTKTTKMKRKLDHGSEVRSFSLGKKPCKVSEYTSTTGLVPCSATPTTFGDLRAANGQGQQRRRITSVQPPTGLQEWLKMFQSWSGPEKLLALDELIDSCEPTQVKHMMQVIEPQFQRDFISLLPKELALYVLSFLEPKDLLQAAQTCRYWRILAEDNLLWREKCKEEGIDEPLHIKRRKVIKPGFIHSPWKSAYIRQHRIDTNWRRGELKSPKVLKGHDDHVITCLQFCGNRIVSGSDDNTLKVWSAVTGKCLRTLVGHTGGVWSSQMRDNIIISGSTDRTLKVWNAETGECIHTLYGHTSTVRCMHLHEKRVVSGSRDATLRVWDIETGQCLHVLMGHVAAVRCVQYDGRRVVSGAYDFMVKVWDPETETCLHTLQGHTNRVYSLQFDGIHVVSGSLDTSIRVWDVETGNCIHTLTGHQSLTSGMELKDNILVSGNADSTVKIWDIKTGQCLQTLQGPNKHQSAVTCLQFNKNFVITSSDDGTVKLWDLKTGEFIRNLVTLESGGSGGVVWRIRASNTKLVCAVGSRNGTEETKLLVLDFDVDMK
# MITF inh: human MITF inhibition, primary screen; inhibition, % at 2.6 µM; O75030; AID 1259374; hit rate 0.91% among 650,000; AlphaScreen MITF homodimerization, bead proximity signal; in the data active = inhibition above about 50%;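 note: 0% = vehicle wells with protein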
# GPR151 conf act: confirmation of human GPR151 activators; shares compounds with GPR151 ag; GPR151 PathHunter beta-arrestin cells, luminescence, 90 min; % of EA-reagent control over plate median; activation, % at 11.2 µM; 6,700 tested, under 10 active;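 active = mean percent activation across replicates above the confirmation screen cutoff of 4.91%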
# GPR119 ag: activates human GPR119 in a GPR151 counter-screen; shares compounds with GPR151 ag; GPR119 PathHunter beta-arrestin cells, luminescence, 90 min; 0 = compound-well median, 100 = enzyme-acceptor control; activation, % at 11.2 µM; hit rate 0.3% among 6,700; AID 1508611;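 active = mean percent activation in the counterscreen above 29.09%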;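 note: counterscreen on off-target GPR119 to flag nonselective hits from the GPR151 activator screen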
# Active calls of the source: *; / = not tested or not shown; ! = repeats disagree.
SMILES,TEAD-YAP inh,GPR151 ag,FBW7 act,MITF inh,GPR151 conf act,GPR119 ag
COc1cc(/C=C2/NC(=O)N(Cc3ccc(F)cc3)C2=O)cc(Cl)c1OC,-12.8,5.2*,0.6,-4.0,0.2,0.0
Cc1c(-c2ccc(Cl)cc2)noc1C1CCN(CCc2ccccc2)CC1,/,8.2*,-0.1,8.7,2.1,-0.8
CCN(CC)c1ccc(NC(=O)/C=C\c2ccccc2)cc1,-27.2,-0.8,-0.3,9.1,/,/
c1ccc(OCCSc2nnnn2C2CCCCC2)cc1,-31.3,0.0,0.7,3.4,/,/
CC(=O)NC(c1ccco1)c1cc(Cl)c2cccnc2c1O (centres undefined),31.6,15.1*,-0.4,75.9*,-0.3,-7.6
CSc1nnc(C(C)(C)C)c(=O)n1/N=C/c1ccccc1[N+](=O)[O-],6.2,-0.5,0.0,10.9,/,/
O=C(c1ccccc1)N1CCn2c3c(c4cc(C5CCCCC5)ccc42)CCCC31 (centres undefined),-0.4,-2.4,0.2,22.0,/,/
COc1cccc(NC(=O)c2ccc(-c3cccc(OC)c3)nc2N2CCOCC2)c1,-12.9,1.3,0.0,15.4,/,/
C=CCN(C#N)c1nc(OC)nc(N2CCCC2)n1,-1.5,13.9*,0.2,9.7,0.9,7.3
C=C(C)/C=N/Nc1ccc([N+](=O)[O-])cc1S(=O)(=O)Nc1ccc(OC)cc1,7.3,-1.1,0.2,19.9,/,/
O=C(CCN1C(=O)c2ccccc2S1(=O)=O)Nc1ccc(C(=O)O)cc1,-4.3,7.6*,0.1,-17.5,0.9,5.7
Cc1ccc(CNC(=O)CN(Cc2ccccc2)S(=O)(=O)c2ccccc2)cc1,5.0,-0.5,0.2,11.7,/,/
COc1ccccc1-n1c(SCC(=O)Nc2ccc(F)cc2)nnc1-c1ccncc1,5.3,1.2,0.0,-8.7,/,/
Cc1ccc2c(CC(=O)OCC(=O)N3c4ccccc4NC(=O)C3(C)C)coc2c1,11.7,-0.6,-0.1,2.4,/,/
CC(=O)c1cccc(NC(=O)CN(C)S(=O)(=O)c2ccc(F)cc2)c1,-6.5,5.9*,0.0,0.0,-0.9,-7.2
O=C(N/C(=C/c1cccc([N+](=O)[O-])c1)C(=O)N1CCCCCC1)c1ccco1,-5.1,2.8,0.8,7.3,/,/
COCCNC(=O)c1ccccc1NC(=O)C(C)N(c1ccc(OC)cc1)S(C)(=O)=O (centres undefined),-3.5,6.7*,-0.1,-9.9,0.0,-8.2
Cc1[nH]n(-c2ccc3ccccc3c2)c(=O)c1C1=c2cc(Cl)ccc2=NC1=O,17.3,-0.3,-1.0,11.2,/,/
O=C(NCc1ccccc1)c1nnc(Cc2cccc(F)c2)o1,-9.3,4.9*,-0.3,5.1,0.9,2.9
C=CCN1C(=O)c2oc3ccccc3c(=O)c2C1c1cccc([N+](=O)[O-])c1 (centres undefined),-7.5,5.8*,-0.2,-18.8,-0.2,-2.8
COc1cc(C2NC(=O)NC(C)=C2C(C)=O)cc(Br)c1OCc1ccccc1 (centres undefined),-8.1,5.7*,0.1,19.2,1.9,10.2
CC1(C)CC2(CCO1)OC(=O)CC2C(=O)NCc1ccccc1 (centres undefined),-5.4,5.6*,0.1,-10.3,0.0,6.5
O=C(CCl)Nc1ccc(CN2CCCCC2)cc1,-3.7,-1.2,0.4,15.7,/,/
CCOC(=O)CNC(=O)c1ccc(Cl)cc1[N+](=O)[O-],-4.2,0.4,-0.1,-21.3,/,/
CN(C)CCOC1=Cc2ccccc2Sc2ccc(Cl)cc21,/,5.7*,0.7,12.4,0.2,-6.4
SMILES,TEAD-YAP inh,GPR151 ag,FBW7 act,MITF inh,GPR151 conf act,GPR119 ag
CC(C)OCCCNC(=O)C(=O)NC(C)c1ccccc1 (centres undefined),8.9,5.3*,0.0,-4.3,0.7,13.4
CC(C)(C)n1nc2c(c1NC(=O)c1c(F)cccc1F)CSC2,7.0,7.6*,0.1,42.5,-0.8,-6.8
CC(C)c1ccc(C(=O)O)c(C(C)C)c1,-5.2,-1.5,-0.1,5.2,/,/
CC(C)C1C2CCC(C2)C1N (centres undefined),0.0,5.3*!,0.1,9.7,-0.9,-11.2
O=S(=O)(c1cccc2cnccc12)N1CCCN(S(=O)(=O)c2cccc3cnccc23)CC1,-0.7,-0.9,-0.1,-3.5,/,/
C=CCn1c(-c2ccsc2)n[nH]c1=S,4.6,-0.5,0.1,8.0,/,/
O=C1NN(c2ccc(F)c(Cl)c2)C(=O)/C1=C\c1cccc(I)c1,8.1,5.2*,-0.1,6.7,0.4,9.3
N#CCCN(CCN(CCC#N)C(=O)NC1CCCCC1)C(=O)NC1CCCCC1,7.1,-0.4,-0.1,1.1,/,/
CCCOc1ccc(NC(=O)C2CC(=O)N(CC)C(=Nc3ccc(C)c(C)c3)S2)cc1 (centres undefined),-3.2,7.3*,0.1,8.0,2.7,12.9
O=C(CSc1ncc(S(=O)(=O)c2ccccc2)c(=O)[nH]1)Nc1ccccc1F,-1.9,4.4,0.0,2.3,/,/
Cc1cccc(NC(=O)CN(c2ccc(Br)c(C)c2)S(C)(=O)=O)c1,2.5,10.1*,0.2,11.3,0.2,-4.4
O=C(CCc1nnc(CCc2c[nH]c3ccccc23)o1)NCC1OCCc2ccccc21 (centres undefined),12.1,1.4,-0.2,7.4,/,/
CC(=O)c1cc(-c2ccccc2)n(CCC(=O)NCc2ccccc2)c1C,-7.9,0.4,-0.2,-3.9,/,/
O=C1C(=O)N(CCc2ccccc2)c2ccc(Br)cc21,26.8,0.6,-0.1,17.4,/,/
Cc1sc2nc(C(C)C)n3c(=O)n(CCN4CCCC4)nc3c2c1C,8.0,11.2*,-0.4,-2.3,0.1,3.3
CCOc1cc(/C=C2\C(=O)NC(=O)N(c3cc(C)ccc3C)C2=O)ccc1O,18.2,8.9*,-0.7,-8.8,-0.2,12.1
OCCN1CCN(Cc2cccc(Oc3ccc(Cl)cc3)c2)CC1,7.8,-0.4,0.0,-10.0,/,/
OCc1ccccc1NC(=S)Nc1cccnc1,0.1,5.8*,-0.1,11.6,-0.5,-9.8
CCOC(=O)Nc1ccc(I)cc1,-37.8,0.8,0.2,1.4,/,/
CC1CN(c2ccc(Br)cc2)c2nc3c(c(=O)n(CC(N)=O)c(=O)n3C)n2C1 (centres undefined),-7.1,10.3*,0.0,0.2,-1.7,-19.3
COc1ccccc1S(=O)(=O)Cc1ccc(C(=O)N2CCOCC2)o1,-17.4,46.2*,0.2,-7.4,0.1,6.0
CNC(=O)c1ccccc1Nc1cc(Nc2ccc(N3CCOCC3)cc2OC)ncc1Br,9.4,0.2,-0.1,13.8,/,/
Cc1nc(C)n(-c2ccc(Nc3nccc(-c4noc(C)c4-c4cn[nH]c4)n3)cc2)n1,16.4,-0.4,0.0,8.8,/,/
O=C(CSc1nnnn1-c1ccc(F)cc1F)N1CCOCC1,-10.9,5.5*,0.3,12.4,1.5,11.9
O=C(C[n+]1cccc2ccccc21)c1ccccc1,-6.8,-2.7,0.1,10.6,/,/
COCCNc1oc(-c2ccccc2)nc1S(=O)(=O)c1ccc(C)cc1,-0.9,6.1*,-0.1,2.4,0.1,1.1
